# From PubChem BioAssay AID651803 (National Center for Advancing Translational Sciences (NCATS), 2012)
# Among all 1,200 compounds or so, fewer than 10 were called active. The list is a sample of the results. A number with no mark means an inactive call. Calls follow the shape of the dose curve; as a rule, active = well fitted curve in the direction sought with a large enough effect; inconclusive = small, poorly fitted or top-dose-only effect, or another doubt; inactive = no such curve, though single readings can be large or run the other way.
# Target: Transcriptional regulator ERG (Homo sapiens) (UniProt P11308)
# Sequence (P11308 whole entry, looked up): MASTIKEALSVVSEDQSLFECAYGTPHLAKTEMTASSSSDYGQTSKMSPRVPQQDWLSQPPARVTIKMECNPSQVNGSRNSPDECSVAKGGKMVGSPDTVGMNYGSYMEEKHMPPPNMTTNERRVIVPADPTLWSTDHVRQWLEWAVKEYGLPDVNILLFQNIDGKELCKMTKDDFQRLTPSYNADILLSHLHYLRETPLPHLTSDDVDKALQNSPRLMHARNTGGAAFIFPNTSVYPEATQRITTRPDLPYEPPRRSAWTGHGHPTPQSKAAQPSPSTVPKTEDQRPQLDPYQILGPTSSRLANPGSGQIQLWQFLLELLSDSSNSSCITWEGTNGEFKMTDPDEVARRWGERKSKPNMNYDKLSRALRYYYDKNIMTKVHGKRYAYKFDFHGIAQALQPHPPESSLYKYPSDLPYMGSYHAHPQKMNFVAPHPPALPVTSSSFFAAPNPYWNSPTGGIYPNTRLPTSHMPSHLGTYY
# Assay: qHTS for Small Molecule Inhibitors of the ERG Ets/DNA interaction: TR assay against cherry picks; also: % of control where 0% means no effect
# Conditions: ERG Ets domain-DNA fluorescence polarization, Texas red probe; series mostly up to 154 µM; activity change, negative = inhibition: at the top concentration
# Source text: The Ets family of proteins is a family of ~30 conserved transcription factors defined by the presence of an ~85 amino acid domain referred to as the Ets domain, which mediates sequence-specific DNA binding to a core DNA element GGAA/T.The Ets family member ERG has been linked to several neoplasms. […] More extensive studies of the effects of over-expression of ERG in prostate cells have recently been carried out and have shown that over-expression of ERG results in increased invasion. […] We will carry out a high throughout screen to identify inhibitors of the interaction between ERG and DNA using a fluorescence polarization (FP) assay with a His-tagged ERG Ets domain and fluorescently-labeled DNA probes to develop small molecule inhibitors of this interaction as probes to test this hypothesis and lay the groundwork for the development of targeted therapies against ERG. This is the confirmation against the cherry picks in theprimary screening assay. NIH Molecular Libraries Probe Production Network [MLPCN] NIH Chemical Genomics Center [NCGC] Grant: NS066464 PI Name: John Bushweller, University of Virgina
# 1.5 ul of protein solution (1 uM ERG domain in 300mM KCl, 50mM Tris-HCl, 1mM EDTA, 1mM DTT, pH 7.5); 20 nl Control plate and compound library plate; 1.5 ul mixture of 5 nM Fluorescein-DNA and 100nM Texas-615-DNA solution in same buffer as above solution; measure fluorescence polarization sequentially for fluorescein (Excitation = 480 nm, Emission = 535s, 535p nm) and Texas red (Excitation = 555 nm, Emission = 632s, 632p nm).
row,Compound,"activity change, negative = inhibition"
1,CCOc1ccc(NC(=O)Cc2c(C(=O)O)n(C)c3ccccc23)cc1,5.3%
2,CN(CC(=O)NC(=O)NC1CCCCC1)CC(=O)Nc1ccc(Cl)cc1,1.09%
3,NC(=O)Nc1ccc(C(=O)OCC(=O)NC2CCCc3ccccc32)cc1 (stereo not given),-13.4%
4,Cc1ccccc1S(=O)(=O)N(CC(O)CN1C(=O)NC(C)(C)C1=O)c1ccccc1 (stereo not given),-2.88%
5,Cn1cc2c(=O)n(/N=C/c3ccccc3)cnc2n1,4.94%
6,O=C(O)CN1C(=O)C(=O)N(Cc2ccc(C(F)(F)F)cc2)C1=O,-3.42%
7,Cn1cccc1C(=O)OCC(=O)Nc1ccc2[nH]c(=O)[nH]c2c1,-18.6%
8,CCC(C)NCCOc1ccc(C)cc1[N+](=O)[O-] (stereo not given),11.8%
9,CC(C)n1c(SCc2ccccc2F)nc2c1c(=O)n(C)c(=O)n2C,-13.1%
10,CCc1ccc2c(c1)c(=O)c(C(=O)c1ccc(C)cc1)cn2CC(=O)Nc1ccccc1C,2.71%
11,COc1ccc(C(=O)N2CCc3ccc(NC(=O)c4ccccn4)cc3C2)cc1F,-0.766%
12,CCN(CC(=O)Nc1ccc(N2CCOCC2)cc1)CC(=O)NC(C)(C)C,-0.837%
13,Cc1ccc(C)c(N(CC(=O)NCc2ccco2)C(=O)CNS(=O)(=O)c2ccc(F)cc2)c1,2.79%
14,O=C(OCC(=O)N1CCN(c2ccccc2)CC1)c1cccc([N+](=O)[O-])c1,-8.8%
15,O=C(Nc1ccc(NS(=O)(=O)c2ccc([N+](=O)[O-])cc2)cc1)c1ccco1,6.22%
16,Oc1ccccc1CN1CCCC(N2CCN(c3cccc(C(F)(F)F)c3)CC2)C1 (stereo not given),-0.432%
17,O=C(NNC(=O)c1sccc1-n1cccc1)Nc1ccccc1,11.1%
18,CCOC(=O)c1c(NC(=O)C(C)Sc2cn(CCNC(=O)c3ccc(OC)c(OC)c3)c3ccccc23)sc2c1CCC2 (stereo not given),-9.91%
19,CC(=O)NCc1ccc(S(=O)(=O)N2CCN(c3ccccn3)CC2)cc1,2.4%
20,CN(C(=O)COC(=O)c1cc(S(=O)(=O)N2CCOCC2)ccc1F)C1CCS(=O)(=O)C1 (stereo not given),1.52%
21,Cn1c(SCc2nnc(-c3ccccc3)o2)nc2ccccc21,2.98%
22,COc1cccc(OC)c1C(=O)Nn1c(-c2cccs2)nc2ccccc2c1=O,1.79%
23,Cc1cc(C)c2nc(NC(=O)[C@@H](NC(=O)c3cccc(S(=O)(=O)N4CCOCC4)c3)C(C)C)sc2c1,-9.98%
24,S=C(NCCc1ccccc1)Nc1ccc(Cl)cc1Cl,0.951%
25,CN(C)Cc1cc2ccccc2c2c1COC2,-13.2%
26,O=C(NCC1CCN(S(=O)(=O)c2ccccc2)CC1)Nc1ccc(F)cc1,1.59%
27,O=C1/C(=C/c2cccs2)Sc2ccccc21,14.3%

row,Compound,"activity change, negative = inhibition"
1,Cc1ccc(N(CC(=O)NC2CCCC2)C(=O)CNC(=O)c2cccs2)c(C)c1,-7.05%
2,COc1ccc(N(C(=O)c2snc(C(N)=O)c2N)C(C(=O)NCC2CCCO2)c2ccc3ncccc3c2)cc1OC (stereo not given),-0.522%
3,Cc1ccc(-c2[nH]c(-c3ccc(C(=O)O)cc3)nc2-c2ccccc2)cc1,-7.62%
4,Cc1ccccc1OCc1nc(-c2ccc(NC(=O)c3ccc4c(c3)OCO4)cc2)no1,10.3%
5,CCOCCCNCC(=O)Nc1ccc(S(=O)(=O)NC(C)CC)cc1 (stereo not given),-4.09%
6,CC1CCN(C(=O)COC(=O)c2ccc(=O)n(Cc3ccccc3)n2)CC1,8.59%
7,C=CCN1C(=O)c2ccc(C(=O)Nc3ccccn3)cc2C1=O,-1.88%
8,Cc1cccc(NC(=O)c2cc3ccccc3nc2C)c1,-2.6%
9,CC(=O)Nc1ccc(S(=O)(=O)N[C@@H](C)C(=O)N2CCN(C/C=C/c3ccccc3)CC2)cc1,-0.505%
10,COc1ccc(CN2CCC(C(=O)N3CCCC(C)C3)CC2)cc1OC (stereo not given),8.66%
11,Cc1ccc(NS(=O)(=O)c2cc(Br)cnc2N)c(Cl)c1,-14.9%
12,CCOc1cc(S(=O)(=O)n2ccc(C)n2)ccc1Br,10.8%
13,COc1ccc(NC(=O)C2CC(=O)n3c(nc4ccccc43)N2)cc1 (stereo not given),10.4%
14,COc1ccc(OC)c(NC(=O)c2cccc(NC(=O)c3ccccc3)c2)c1,4.7%
15,COc1ccc(CNCCC2(C(C)C)CCOC(C)(C)C2)cc1 (stereo not given),5.23%
16,O=C(NCCCN1CCOCC1)c1ccc(CSc2ccc(Cl)cc2)cc1,-2.11%
17,O=C(CN1C(=O)CS/C1=C\c1nc(-c2ccc(Cl)cc2)cs1)Nc1cccnc1Cl,4.61%
18,NCCNc1ccc2nnnn2n1,6.05%
19,CCN(CC)S(=O)(=O)c1cccc(-c2nc3n(n2)Cc2ccccc2-3)c1,17%
20,O=C(COc1ccc(-c2ccccc2)cc1)N1CCN(C(=O)c2cccs2)CC1,-5.14%
21,Cc1cc(/C=C(\C#N)C(=O)Nc2ccccc2)c(C)n1-c1ccc(C(=O)O)cc1,-0.126%
22,Cc1ccc(C=Nc2cccnc2N)cc1,44%
23,CC(C)C1NC(=S)N(Cc2ccccc2)C1=O (stereo not given),-0.239%
24,Cc1nc2ccccc2c(=O)n1NC(=O)c1cccnc1Cl,-1.27%
25,COc1ccc(CCn2c(C)cc(C(=O)COC(=O)c3cnc(C)cn3)c2C)cc1,-8.89%
26,CCC(CC)COC(=O)C(C#N)c1nc2ccccc2nc1N1CCN(CC)CC1 (stereo not given),-11.9%
27,CCc1ccccc1N(CC(=O)NCc1ccco1)C(=O)CCC(=O)Nc1ccccn1,-0.223%

row,Compound,"activity change, negative = inhibition"
1,COc1ccc(NC(=O)CSCC(=O)N(C)Cc2cccc(OC)c2OC)cc1,1.32%
2,CN(C)c1ccc2c3c(ccc(N(C)C)c13)C(=O)OC2,3.2%
3,COc1ccc(NC(=S)NCc2ccc3c(c2)cc(C)n3C)cc1,-0.43%
4,Cc1cc2cc(CNC(=O)c3ccc(S(=O)(=O)N4CCCCC4)cc3)ccc2n1C,20.1%
5,COc1cc(OC)c(N(C)S(=O)(=O)c2cccc(C(=O)NC(C)C3CC4CCC3C4)c2)cc1Cl (stereo not given),-3.28%
6,Nc1nc(Cl)c2ncn(C3OC(CO)C(O)C3O)c2n1 (stereo not given),0%
7,CC(C)(C)c1ccc(OCC(=O)Nc2cccc(S(=O)(=O)NC3=NCCCCC3)c2)cc1,4.64%
8,CCc1nc2ccccc2c(C(=O)NCc2ccccc2)c1C,-5.65%
9,COC(=O)c1cc(NC(=O)c2c(Cl)cnn2C)cc(C(=O)OC)c1,-8.91%
10,O=C(CC(c1ccccc1)c1cc(Cl)ccc1O)NCCCN1CCOCC1 (stereo not given),4.28%
11,Cc1cccc(N2C(=O)CC(Cn3nc(C)cc3C)C2=O)c1 (stereo not given),3.34%
12,CC1=CC(=O)C(C(C)C)=C/C1=C(\c1cc(C(C)C)c(OP(=O)(O)O)cc1C)c1ccccc1C(=O)O,-2.93%
13,Nc1c(C(=O)O)cnn1-c1ccccc1,-3.42%
14,OC(Cn1cnnc1)c1ccccc1 (stereo not given),3.72%
15,COc1ccccc1NS(=O)(=O)c1cc(C(=O)N2CCCC2)ccc1C,6.04%
16,COc1ccc(-c2nc3n(n2)C(c2ccccc2OC)C(C(=O)Nc2cccnc2)=C(C)N3)cc1 (stereo not given),-20.2%
17,COc1ccc2c(CCNC(=O)/C=C/c3ccc(OC)c(OC)c3)c[nH]c2c1,1.82%
18,O=C(/C=C/c1ccc([N+](=O)[O-])cc1)NCc1ccco1,2.4%
19,CC1(C)C2CCC1(CS(=O)(=O)N1CCC(C(N)=O)CC1)C(=O)C2 (stereo not given),18.6%
20,CC(C)CNC(=O)CCc1nc(-c2ccccc2)no1,-4.45%
21,COc1ccc(N/C=C(\C(C)=O)c2ccc(OC)c(OC)c2)cc1OC,1.84%
22,O=C(CNC(=S)N(CCCN1CCOCC1)Cc1cccs1)NC1CCCCC1,2%
23,O=C(COc1ccc(F)cc1)Nc1nnc(-c2ccncc2)s1,-8.56%
24,COc1ccc(CCCC(=O)Nc2cc(C)ccc2OC)cc1,1.5%
25,CCOC(=O)C1CCCN(C(=O)c2nn(-c3ccc(C)cc3)c(=O)n(C)c2=O)C1 (stereo not given),-21.4%
26,O=[N+]([O-])c1ccc(S(=O)(=O)N/N=C/c2ccsc2)cc1,-10.2%
27,O=C(Nc1ccc(N2CCOCC2)cc1)c1ccc2nc(-c3ccco3)c(-c3ccco3)nc2c1,-17%

row,Compound,"activity change, negative = inhibition"
1,CCn1c(=O)cc(OCC(=O)Nc2ccccc2C#N)c2ccccc21,-0.687%
2,CCOC(=O)C(=O)c1c(-c2ccccc2)nc2ccccn12,-0.0707%
3,O=C(NCC(=O)N(c1ccccc1)C(C(=O)NC1CCCCC1)c1cccnc1)c1ccco1 (stereo not given),1.05%
4,C[C@H](CO)N1C[C@H](C)[C@@H](CN(C)CC2CC2)Oc2c(NC(=O)C3CC3)cccc2C1=O,1.57%
5,CCOc1ccccc1C1CC(c2ccc(Br)cc2)Nc2nc(N)nn21 (stereo not given),-19.2%
6,COc1ccc(/C=C/C(=O)Nc2c(C(=O)O)[nH]c3ccccc23)cc1OC,-17.3%
7,COc1ccc(-c2noc(Cn3c(=O)c4ccccc4n(CC(=O)Nc4cccc(C(F)(F)F)c4)c3=O)n2)cc1,12.9%
8,COCCNC(=O)CSc1nc2ccccc2c(=O)n1-c1cccc(OC)c1,-10.6%
9,CCCCSc1cc(=O)n(-c2ccccc2)nc1C(=O)OCC,-3.95%
10,COc1c2c(c(CCC(=O)O)c3c1C=CC(C)(C)O3)OC(C)(C)C=C2,0.0019%
11,CC1Cc2ccccc2N1CC(=O)Nc1ccc2c(c1)OCO2 (stereo not given),-2.39%
12,CCC(C)NCCCOc1ccc(C)cc1OC (stereo not given),-4.22%
13,CCc1ccc(S(=O)(=O)NC2CC(C)(C)NC(C)(C)C2)cc1,-5.64%
14,Cc1cc2nc(-c3ccc[nH]c3=O)n(Cc3ccccc3F)c2cc1C,-0.252%
15,COc1ccc(OCCN2CCN(C(=O)c3ccc(OC(F)F)c(OC)c3)CC2)cc1,0.86%
16,COc1ccc(C(=O)N(C)Cc2ccc(C)o2)cc1OC1CCN(C(C)C)CC1,1.33%
17,COC(=O)C(CSCc1ccccc1)NC(=O)CSc1nc(N)cc(=O)[nH]1 (stereo not given),0.742%
18,COc1ccc2cc(CO)c(Cl)nc2c1,4.04%
19,Cc1cccc(-c2cnn(-c3cccc([N+](=O)[O-])c3)c2N)c1,-15.3%
20,CC(=O)Nc1ccc(SCC(=O)N(C)C2CCS(=O)(=O)C2)cc1 (stereo not given),-0.814%
21,CC(C)=CCOc1ccc2ccc(=O)oc2c1,-0.682%
22,CCOC(=O)COc1ccc(/C=C2/C(=O)NN(c3ccc(F)cc3)C2=O)cc1OC,4.26%
23,Cc1ccc(-c2nnn(CC(=O)N(c3ccccc3)C(C(=O)NCC3CCCO3)c3ccc(F)cc3)n2)o1 (stereo not given),-5.14%
24,Cc1ccc(CNC(=O)COc2ccc(S(=O)(=O)N3CCCC3)cc2)cc1,0.765%
